Laboratory results published in PubChem BioAssay AID2149 (The Scripps Research Institute Molecular Screening Center, 2009).
Screen size: about 2,400 compounds; about 1,800 (75%) were called active. The set was probably picked from earlier hits. A selection follows. Unmarked numbers belong to inactive results.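 The calls were made as follows: active = inhibition above the primary screen limit, the mean inhibition of all tested compounds plus 3 SD (cut at about 25% in these data); inactive = the rest.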

tested on: tRNA 2'-phosphotransferase TPT1 [Candida albicans SC5314]; assay: Candida albicans TPT1 inhibitors, confirmation, biochemical, fluorescence polarization, triplicate (AID 2149); conditions: recombinant caTPT1, fluorescence polarization, RNase T1 coupled; at 5 µM; active compounds read high

Row | Compound | inhibition
1 | COc1ccc(N2C(=O)/C(=C/c3ccco3)C(=O)NC2=S)cc1 | 27.9% (active)
2 | COc1ccccc1N=Nc1c(O)[nH]c(=S)[nH]c1=O | 64.9% (active)
3 | O=C1CC(=O)N(Cc2ccccc2)C(=O)N1CCCCCCN1C(=O)CC(=O)N(Cc2ccccc2)C1=O | 25.7% (active)
4 | CCN1C(=O)C(=Cc2c(C)n(CC(=O)NCC3CCCO3)c3ccccc23)C(=O)N(CC)C1=S (centres undefined) | 18.6%
5 | O=C1NC(=O)N(Cc2ccco2)C(=O)/C1=C\c1cccn1CCOc1ccccc1 | 6.57%
6 | CCCCC(=O)N/N=C/c1c(O)n(CC)c(=S)n(CC)c1=O | 98.8% (active)
7 | CC/C(=N\NC(=O)c1ccccc1O)c1c(O)n(Cc2ccccc2)c(=O)[nH]c1=O | 21.9%
8 | CC(C)n1c(=O)c(C=Nc2ccc(Br)cc2)c(O)n(Cc2ccco2)c1=O | 17.1%
9 | O=C1NC(=O)N(Cc2ccco2)C(=O)/C1=C\c1ccc(-c2ccc(F)cc2)o1 | 11.4%
